Measured values reported in PubChem BioAssay AID1117319 (Southern Research Institute, 2015).
“And” between values parts separate entries of the source, which are not always exact repeats. Equal entries are not always repeated. Screen size: about 260,000 compounds; about 1,500 (0.58%) were called active. Roughly 5% stayed inconclusive and do not appear here.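 The calls were made as follows: active = inhibition above a set limit at one or more doses, reproduced on every date tested; inconclusive = results disagree between test dates, or hit never tested in dose response; inactive = the rest.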 The list is a sample of the results. Potency and affinity values are given separately.

The compounds below were run against Virion infectivity factor (Human immunodeficiency virus type 1 group M subtype B (isolate BH10)) + Virion infectivity factor (Human immunodeficiency virus type 1 group M subtype B (isolate BRU/LAI)) + Virion infectivity factor (Human immunodeficiency virus type 1 group M subtype B (isolate PCV12)) + Virion infectivity factor (Human immunodeficiency virus type 1 group M subtype B (isolate HXB2)) + DNA dC->dU-editing enzyme APOBEC-3G (Homo sapiens) (UniProt P69720+P69721+P69722+P69723+Q9HC16) (assay: inhibitors of Vif binding to APOBEC3G peptide, primary screen, biochemical, TR-FRET, GST-Vif 1-94, biotin-A3G peptide, dose response retest (AID 1117319;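 also: Vif residues 1-94 fused to GST binding biotinylated APOBEC3G peptide 110-148; 0% = full assay without inhibitor and 100% = GST in place of GST-Vif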)). Conditions: hits give high values.

inhibition, inactive:
CN1C(=O)C(N=Nc2ccccc2C(=O)O)N(C)C1=S (configuration not stated) 30.3%
Cc1ccc(SCC(=O)N(C)CC(=O)Nc2cccc(F)c2)cc1 0.72%
COc1cccc(-n2c(SC)nnc2-c2cnccn2)c1 -0.18%
CCN(CC(=O)Nc1cc(Cl)ccc1C)C(=O)c1ccc2c(=O)n3c(nc2c1)CCC3 2.7%
CN(C)Cc1cn(CCC(=O)O)c2ccccc12 -3.96%
O=C1OC/C(=C(/O)c2ccc(Cl)cc2)C1=O -8.18%
Cc1ccc(/C=C2\SC(=S)N(Cc3ccccc3)C2=O)o1 29.5%
Cc1ccc(/C=C2\SC(=S)N(c3cccnc3)C2=O)cc1 21.1%
O=C1/C(=C/c2cccs2)SC(=S)N1c1ccccc1 -6.53%
O=C1/C(=C/c2cccnc2)SC(=S)N1c1ccccc1 8.11%
O=C(O)c1ccc(/C=C2/SC(=S)N(Cc3ccccc3)C2=O)cc1 -0.52%
Cc1cccc(N2C(=O)/C(=C/c3cccnc3)SC2=S)c1 -1.54%
Cc1nn(C)c(C(=O)NNC(=S)Nc2ccc(F)cc2)c1[N+](=O)[O-] -3.65%
CCn1cnc2cc(NC(=O)c3ccc(C)cc3)ccc21 -2%
COCCn1c(SCC(=O)N2CCCc3ccccc32)nc2cccnc21 -1.26%
C/C(=N\S(=O)(=O)c1ccc(C)cc1)NC(=S)Nc1ccccc1 -0.88%
Cc1ccsc1C(=O)OCC(=O)Nc1cccc(S(=O)(=O)N2CCOCC2)c1 2.2%
Cc1cc(C(=O)OC(C)C(=O)NC2CCCCC2C)c2ccccc2n1 (configuration not stated) -2.6%
Cc1ccc(C)c(Nc2nc(-c3ccncc3)nc3ccccc23)c1 -7.92%
O=C(OCc1ccccn1)c1ccc(COc2ccc3ccccc3c2)o1 14.9%
CCCCCCNC(=O)C(C#N)c1nc2ccccc2nc1N1CCOCC1 (configuration not stated) 5.51%
N#CC(C(=O)NCCc1ccccc1)c1nc2ccccc2nc1N1CCOCC1 (configuration not stated) -2.43%
Cc1nn(-c2ccccc2)c2sc(C(=O)N3CCCCC3)cc12 -2.58%
CCCCN1C(=O)C(=O)N(CC(=O)c2ccc[nH]2)C1=O 5.74%
CCOC(=O)N1CCC(n2c(SCC(=O)Nc3nccs3)nc3ccsc3c2=O)CC1 -7.21% and 20.2%
COc1ccc(NC(=S)NCc2cccs2)cc1 0.47%
CCN(CC(=O)Nc1c(C(=O)OC)[nH]c2ccc(Cl)cc12)c1ccc2c(c1)OCO2 0.99%
COC(=O)c1[nH]c2ccccc2c1NC(=O)CN1CCN(Cc2ccc3c(c2)OCO3)CC1 -1.82%
COc1ccc(OCCN(C)C(=O)c2cccc(S(=O)(=O)N(C)c3ccccc3)c2)cc1 -4.53%
O=C1S/C(=C\c2cccs2)C(=O)N1c1ccc(O)cc1 -10.4%
Cn1cccc1/C=C1\SC(=O)N(c2ccc(O)cc2)C1=O 4.46%
CN(C)c1ccc(/C=C/C=C2/SC(=S)N(c3ccccc3)C2=O)cc1 19.3%
O=C(O)c1ccc(N2C(=O)/C(=C/C=C/c3ccccc3)SC2=S)cc1 7.15%
CC1(C)N=C(c2ccc(Cl)cc2)C(=O)N1 -0.69%
CNC(=O)c1ccsc1NC(=O)C1CCCN1S(=O)(=O)c1cccs1 (configuration not stated) -0.6%
O=C1N=C(N2CCOCC2)S/C1=C\c1ccc(-c2ccccc2Cl)o1 21.8%
NC1=NC(=O)/C(=C/c2cccs2)S1 10%
O=C1N=C(N2CCOCC2)S/C1=C\c1cccs1 -6.4%
O=C1N=C(N2CCOCC2)S/C1=C/c1cccs1 1.92%
Cc1ccccc1-c1ccc(/C=C2/SC(N3CCOCC3)=NC2=O)o1 6.07%
NC1=NC(=O)C(=Cc2ccccc2)S1 1.08%
Cc1ccc(-c2ccc(/C=C3\SC(N4CCOCC4)=NC3=O)o2)cc1 6.18%
O=C1N=C(N2CCCC2)S/C1=C\c1ccccc1 27.9%
O=C(CCc1nnc(CCc2ccccc2)o1)N1CCCCC1CCn1cccn1 (configuration not stated) -2.83%
CC(=O)NCCn1c(SCc2ccc(C)cc2C)nc2ccccc2c1=O -4.41%
COCc1cc(=O)[nH]c(N2CCN(C(=O)c3ccco3)CC2)n1 -8.81%
CCOc1ccc(NC(=O)c2cc3c(=O)n(C)c4ccccc4c3n2C)cc1 -12%
O=C(CNC(=O)c1cc2ccccc2o1)NCc1cccs1 15.4%
Clc1ccc(NCn2cncn2)nc1 10.8%
CCc1cccc(C)c1NC(=O)CO/N=C(\C)c1cc2ccccc2o1 -0.14%
CC(OC(=O)CCC1CCCCC1)C(=O)Nc1ccc(S(N)(=O)=O)cc1 (configuration not stated) 6.23%
Nc1c(O)ccc2c1C(=O)c1ccccc1C2=O 10.2%
O=C(O)c1cccc2cc(-c3ccccc3)oc(=O)c12 3%
Cc1oc2c(O)c(O)ccc2c(=O)c1-c1cnn(-c2ccccc2)c1 28.2%
O=C(O)c1cccc(-c2ccccc2)c1O 2.46%
CCOC(=O)C(C#N)=C1CCN(Cc2ccccc2)CC1 -5.62%
CN1CCN(S(=O)(=O)c2ccc(NC(=S)NC(=O)c3ccccc3)cc2)CC1 0.13%
Cc1ccc(C(=O)NC(=S)Nc2ccc(S(=O)(=O)N3CCN(C)CC3)cc2)cc1 1.48%
COc1ccc(CNC(=O)COC(=O)c2c(NC(C)=O)sc(C)c2C)cc1OC 1.62%
O=C(O)C1CC(=O)N(c2ccc(OCc3ccc(Cl)cc3Cl)cc2)C1 (configuration not stated) 4.2%
N#CC(C#N)=c1ccc2c(c1)N1C3=C(CCCC3)CC3CCCCC31N=2 (configuration not stated) 20.5%
CC(CCc1ccccc1)NC(=O)C1CCN(S(=O)(=O)N2CCOCC2)CC1 (configuration not stated) -3.69%
